Laboratory results: PubChem BioAssay (NCI)
Compounds without any hit were thinned out: in the full panel of roughly 83,000, 20% have a hit.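 In brief: 96-well plates, 48 h treatment, single concentration, percent growth endpoint.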 A number with no mark means an inactive call. The source made the active and inactive calls. How the source made its calls: active means growth percent below 10; inactive means the rest.

Experiments:
Assay in all cases: NCI-60 one-dose screen, 48 h (100 = growth as untreated, 0 = no growth, -100 = all killed)
HCT-15 colon = conditions: 10 µM unless noted
HT29 colon = conditions: 10 µM unless noted
SNB-75 CNS = conditions: 10 µM unless noted
U251 CNS = conditions: 10 µM unless noted
PC-3 prostate = conditions: 10 µM unless noted
SK-MEL-5 melanoma = conditions: 10 µM unless noted
UACC-62 melanoma = conditions: 10 µM unless noted
SK-MEL-28 melanoma = conditions: 10 µM unless noted
SK-MEL-2 melanoma = conditions: 10 µM unless noted
EKVX NSCLC = conditions: 10 µM unless noted
SN12C renal = conditions: 10 µM unless noted
UO-31 renal = conditions: 10 µM unless noted
TK-10 renal = conditions: 10 µM unless noted
ACHN renal = conditions: 10 µM unless noted
CAKI-1 renal = conditions: 10 µM unless noted
A498 renal = conditions: 10 µM unless noted
CCRF-CEM leukemia = conditions: 10 µM unless noted
MOLT-4 leukemia = conditions: 10 µM unless noted
LOX IMVI melanoma = conditions: 10 µM

In the case of `CCN1C(=O)/C(=N\N=C(/C)c2ccc3c(c2)Nc2ccccc2S3)c2cc(Cl)ccc21`, the growth (HCT-15 colon) is reported as 46.7%, the growth (HT29 colon) is reported as 71.6% and the growth (SNB-75 CNS) is reported as 76%. The growth (U251 CNS) was 73.7%, the growth (PC-3 prostate) was 40.5% and the growth (SK-MEL-5 melanoma) was 7.2% (active). For the same compound, the growth (UACC-62 melanoma) was 32.7%, the growth (SK-MEL-28 melanoma) was 47.2% and the growth (SK-MEL-2 melanoma) was 70.8%. The growth (EKVX NSCLC) was 40.1%, the growth (SN12C renal) was 58.9% and the growth (UO-31 renal) was 56.6%. The growth (TK-10 renal) was 72.1%, the growth (ACHN renal) was 24.6% and the growth (CAKI-1 renal) was 48.1%. It also gave a growth (A498 renal) of 60.1%, a growth (CCRF-CEM leukemia) of 50.8% and a growth (MOLT-4 leukemia) of 37.4%.
Work on `CCCSc1nc(NCCc2c[nH]c3ccccc23)c(C#N)c(-c2ccccc2)n1` yielded a growth (HCT-15 colon) of 27.3%, a growth (HT29 colon) of 30.3% and a growth (SNB-75 CNS) of 87.7%. The growth (U251 CNS) was 44.6%, the growth (PC-3 prostate) was 35% and the growth (SK-MEL-5 melanoma) was 41.6%. The growth (UACC-62 melanoma) was 76.3%, the growth (LOX IMVI melanoma) was 53.3% and the growth (SK-MEL-28 melanoma) was 97.4%. For the same compound, the growth (SK-MEL-2 melanoma) was 75%, the growth (EKVX NSCLC) was 35.7% and the growth (UO-31 renal) was 64.5%. For the same compound, the growth (TK-10 renal) was 107%, the growth (ACHN renal) was 78.2% and the growth (CAKI-1 renal) was 57.1%. For the same compound, the growth (A498 renal) was 82.5%, the growth (CCRF-CEM leukemia) was 40.4% and the growth (MOLT-4 leukemia) was 44.7%.
With `COc1ccc2c(c1)C(=N/N=C(\C)c1ccc(OC)c(S(N)(=O)=O)c1)C(=O)N2` the growth (HCT-15 colon) was 98.2%, the growth (HT29 colon) was 96.3% and the growth (SNB-75 CNS) was 66.3%. The growth (U251 CNS) was 74.4%, the growth (PC-3 prostate) was 83.3% and the growth (SK-MEL-5 melanoma) was 91.5%. The growth (UACC-62 melanoma) was 77.5%, the growth (LOX IMVI melanoma) was 95% and the growth (SK-MEL-28 melanoma) was 94.1%. The growth (SK-MEL-2 melanoma) was 92.6%, the growth (EKVX NSCLC) was 90.3% and the growth (UO-31 renal) was 95.1%. It also gave a growth (TK-10 renal) of 102%, a growth (ACHN renal) of 101% and a growth (A498 renal) of 99.5%. It also gave a growth (CCRF-CEM leukemia) of 74% and a growth (MOLT-4 leukemia) of 94.5%.
Work on `Nc1cccc(SCc2cc3ccccc3[nH]c2=O)c1` yielded a growth (HCT-15 colon) of 43.3%, a growth (HT29 colon) of 65.7% and a growth (SNB-75 CNS) of 83.1%. The growth (U251 CNS) was 64.1%, the growth (PC-3 prostate) was 63% and the growth (SK-MEL-5 melanoma) was -4.45% (active). The growth (UACC-62 melanoma) was 4.09% (active), the growth (LOX IMVI melanoma) was 9.48% (active) and the growth (SK-MEL-28 melanoma) was 61.6%. For the same compound, the growth (SK-MEL-2 melanoma) was 56.4%, the growth (EKVX NSCLC) was 43.4% and the growth (UO-31 renal) was 39.1%. For the same compound, the growth (TK-10 renal) was 64.3%, the growth (ACHN renal) was 17.6% and the growth (CAKI-1 renal) was 34.2%. It also gave a growth (A498 renal) of 69.7%, a growth (CCRF-CEM leukemia) of 33% and a growth (MOLT-4 leukemia) of 36.1%.
For `N#Cc1ccc(/C=N/NC(=O)c2[nH]c3ccc(Br)cc3c2-c2ccccc2)o1`, the growth (HCT-15 colon) was 8.65% (active), the growth (HT29 colon) was -15.3% (active) and the growth (SNB-75 CNS) was 5.21% (active). For the same compound, the growth (U251 CNS) was 6.89% (active), the growth (PC-3 prostate) was 13.1% and the growth (SK-MEL-5 melanoma) was -65.5% (active). For the same compound, the growth (UACC-62 melanoma) was 15.2%, the growth (SK-MEL-28 melanoma) was 27.4% and the growth (SK-MEL-2 melanoma) was 22.9%. The growth (EKVX NSCLC) was 12.9%, the growth (SN12C renal) was 5.87% (active) and the growth (TK-10 renal) was 27.8%. The growth (ACHN renal) was 8.88% (active), the growth (CAKI-1 renal) was 26.9% and the growth (A498 renal) was 78.1%. The growth (CCRF-CEM leukemia) was -3.51% (active) and the growth (MOLT-4 leukemia) was 1.36% (active).
`COc1cc(-c2cc(-c3cccc(OCC(=O)O)c3)[nH]c(=O)c2C#N)cc(OC)c1OC` was tested, and the growth (HCT-15 colon) was 100%, the growth (HT29 colon) was 112% and the growth (SNB-75 CNS) was 116%. The growth (U251 CNS) was 113%, the growth (PC-3 prostate) was 97.6% and the growth (SK-MEL-5 melanoma) was 99.7%. It also gave a growth (UACC-62 melanoma) of 95.5%, a growth (SK-MEL-28 melanoma) of 102% and a growth (SK-MEL-2 melanoma) of 132%. For the same compound, the growth (EKVX NSCLC) was 91.8%, the growth (SN12C renal) was 102% and the growth (TK-10 renal) was 102%. It also gave a growth (ACHN renal) of 97%, a growth (CAKI-1 renal) of 82.2% and a growth (A498 renal) of 101%. It also gave a growth (CCRF-CEM leukemia) of 93.7% and a growth (MOLT-4 leukemia) of 85.9%.
`CCN(CC)c1ccnc(CNCCSC(c2ccccc2)(c2ccccc2)c2ccc(OC)cc2)c1` was tested, and the growth (HCT-15 colon) was -58.2% (active), the growth (HT29 colon) was -63.1% (active) and the growth (SNB-75 CNS) was 3.35% (active). The growth (U251 CNS) was -80.3% (active), the growth (PC-3 prostate) was -36% (active) and the growth (SK-MEL-5 melanoma) was -99.9% (active). The growth (UACC-62 melanoma) was -39.3% (active), the growth (LOX IMVI melanoma) was -99.2% (active) and the growth (SK-MEL-28 melanoma) was -48.5% (active). For the same compound, the growth (SK-MEL-2 melanoma) was -35.8% (active), the growth (EKVX NSCLC) was -8.82% (active) and the growth (UO-31 renal) was 8.36% (active). For the same compound, the growth (TK-10 renal) was 1.59% (active), the growth (CAKI-1 renal) was 0.0931% (active) and the growth (A498 renal) was -84.5% (active). For the same compound, the growth (CCRF-CEM leukemia) was -3.59% (active) and the growth (MOLT-4 leukemia) was 12.9%.
`COc1ccc2[nH]c(O)c(N=NC(=O)COc3ccc(NC(=O)Nc4ccccc4)cc3)c2c1` showed a growth (HCT-15 colon) of 108%, a growth (HT29 colon) of 52.4% and a growth (SNB-75 CNS) of 31.6%. The growth (U251 CNS) was -4.75% (active), the growth (PC-3 prostate) was 40.5% and the growth (SK-MEL-5 melanoma) was 69.7%. For the same compound, the growth (UACC-62 melanoma) was 10.1%, the growth (SK-MEL-28 melanoma) was 8.57% (active) and the growth (SK-MEL-2 melanoma) was 43.6%. It also gave a growth (EKVX NSCLC) of 65.4%, a growth (SN12C renal) of 25% and a growth (UO-31 renal) of 94.5%. It also gave a growth (TK-10 renal) of 113%, a growth (ACHN renal) of 94.2% and a growth (CAKI-1 renal) of 82.5%. The growth (A498 renal) was 71.7%, the growth (CCRF-CEM leukemia) was 77.9% and the growth (MOLT-4 leukemia) was 77.1%.
For `CCC(C)(C)c1ccc(OCCCCCCN2CCN(c3ccncc3)CC2)cc1`, the growth (HCT-15 colon) was -55.5% (active), the growth (HT29 colon) was -39.8% (active) and the growth (SNB-75 CNS) was 69.6%. The growth (U251 CNS) was -45.7% (active), the growth (PC-3 prostate) was -4.93% (active) and the growth (SK-MEL-5 melanoma) was -99.2% (active). For the same compound, the growth (UACC-62 melanoma) was -48% (active), the growth (LOX IMVI melanoma) was -96.8% (active) and the growth (SK-MEL-28 melanoma) was -18.9% (active). The growth (SK-MEL-2 melanoma) was 71.6%, the growth (EKVX NSCLC) was 6.51% (active) and the growth (UO-31 renal) was 28.2%. For the same compound, the growth (TK-10 renal) was 65.2%, the growth (CAKI-1 renal) was 17.5% and the growth (A498 renal) was 66.1%. For the same compound, the growth (CCRF-CEM leukemia) was -23.4% (active) and the growth (MOLT-4 leukemia) was -23.5% (active).
